In the library only some 6.2% were active in any assay of this set; here they are far more common.
S2 tox = Viability Counterscreen for Primary qHTS for Inhibitors of ATXN expression; AID 651635, 2014; S2 cells (HEK-293 line with an ATXN2-luciferase reporter) viability, CellTiter-Fluor protease fluorescence, 24 h; actives 0.49% (n = 400,000); Potency, µM (titrated, usually from 56.7 µM), hits mostly cytotoxic; further: nearly all actives have a fitted effect of over 40% in size
HT1080-NT tox = qHTS for induction of synthetic lethality in tumor cells producing 2HG: qHTS for the HT-1080-NT fibrosarcoma cell line. actives 1.6% (n = 360,000). Potency, µM (doses to about 46.1 µM), usual class: cytotoxic. HT-1080-NT fibrosarcoma viability, CellTiter-Glo ATP luminescence, 48 h;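 further: NT is the 2HG producing partner of a matched IDH1 knockdown line; nearly all actives have a fitted effect of over 55% in size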
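A 48-hour cytotoxicity screen used HT-1080-NT cells plated 2 hours before compound delivery. ATP-based CellTiter-Glo luminescence measured viability, normalized to DMSO and no-cell controls.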
KB-V1 cytotox = qHTS assay for MDR1-selective chemotherapeutics: Primary screen using the drug-selected MDR subline cells KB-V1; actives 3.4% (n = 400,000); Potency, µM (titrated, usually from 46.1 µM), usual class: cytotoxic; KB-V1 MDR cells viability, CellTiter-Glo, 72 h; further: nearly all actives have a fitted effect of over 60% in size
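Drug-selected KB-V1 cells, grown in DMEM lacking phenol red with 10% FBS, receive compound titrations; after three days at 37 degrees C, surviving cell ATP is quantified by CellTiter-Glo luminescence and responses normalized and curve-fitted.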
ATXN2 expr inh = Primary qHTS for Inhibitors of ATXN expression | HEK-293 ATXN2-luciferase reporter, luminescence, 24 h | Potency, µM (titrated, usually from 57 µM), actives largely listed as inhibitors | actives 0.72% (n = 360,000); further: nearly all actives have a fitted effect of over 55% in size
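qHTS (up to 57 uM final) was run with 24 h compound exposure of reporter cells at 37 °C. Each well was multiplexed: SteadyGlo luminescence measured ATXN2-luciferase expression after a fluorogenic Gly-Phe-AFC viability readout (25 uM final).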
HT1080 IDH1KD tx = qHTS for induction of synthetic lethality in tumor cells producing 2HG: qHTS for the HT-1080-IDH1KD cell line | HT-1080 IDH1 knockdown viability, ATP luminescence, 48 h | Potency, µM (top dose mostly 46.1 µM), most hits filed as cytotoxic | actives 2% (n = 360,000) | AID 686971, 2013
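Assay cells: HT-1080 with IDH1 knockdown, 750 per well, RPMI/5% FBS. Exposure: 48 h at 37 °C following 2 h pre-incubation. Read: CellTiter-Glo luminescence; fitted concentration-response, curve class assigned.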
KB-3-1 tox = qHTS assay for MDR1-selective chemotherapeutics: Primary screen using the parental adenocarcinoma cell KB-3-1; actives 1.4% (n = 400,000); Potency, µM (top dose mostly 46.1 µM), actives largely listed as cytotoxic; KB-3-1 viability, CellTiter-Glo ATP luminescence, 72 h; further: nearly all actives have a fitted effect of over 60% in size
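Luminescent ATP read-out (CellTiter-Glo) measures survival of drug-naive KB-3-1 cells after 72 h compound exposure at 37 °C. Titration series was screened from lowest to highest concentration, with DMSO vehicle plates as background controls.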
Numbers stand for hits; – = inactive; ? = inconclusive; · = not tested or not shown; ! = a repeat was not active; [ ] = another dose, or the depositor's remark. The call rests on the fitted dose curve; in most records, active means well fitted curve in the direction sought with a large enough effect; inconclusive means small, poorly fitted or top-dose-only effect, or another doubt; inactive means no such curve, though single readings can be large; an effect the other way counts as inactive or inconclusive.

SMILES	S2 tox	HT1080-NT tox	KB-V1 cytotox	ATXN2 expr inh	HT1080 IDH1KD tx	KB-3-1 tox
CC/C(=N\NC(=O)c1ccc(CN(C)S(=O)(=O)c2ccc(C)cc2)cc1)c1ccc(OC(F)F)cc1	–	–	15µM	–	–	?
COc1ccc(NC(=O)c2cc(-c3ccc(C)o3)nc3ccccc23)cc1OC	–	?	16.4µM	–	?	?
Nc1c(C(=O)Nc2ccccc2Cl)c2ccccn2c1C(=O)c1ccccc1	–	·	–	–	·	–
COc1ccc(C(=S)N2CCN(c3cccc(Cl)c3)CC2)c(OC)c1	–	?	–	?	?	6.5µM
CC(=O)c1c(-c2ccccc2)[nH]c2ccccc12	?	?	7.31µM	–	?	?
Cc1ccc(-c2nc3sc(CCNC(=O)c4ccc(Br)o4)c(C)n3n2)cc1	·	·	–	?	·	–
COc1ccc(NS(=O)(=O)c2ccc3c(c2)n(C)c(=O)c(=O)n3C)cc1Cl	–	·	?	–	·	–
CNc1c(Br)cc(C=O)cc1Br	·	·	–	·	·	–
CC(C)c1ccc(N=C2N=C(N)c3ccccc32)cc1	·	18.4µM	?	?	?	?
COc1ccccc1-n1c(=S)sc2c(=O)n(Cc3ccco3)c(SC)nc21	–	–	15µM	–	–	–
COc1ccc(-c2nnc(CSc3nc4ccccc4c(=O)n3C)o2)cc1OC	–	–	3.7µM	–	–	–
COc1ccc(C(=O)Cn2c(C(=O)/C=C/c3ccccc3)nc3ccccc32)cc1	?	?	?	22.4µM	?	?
Cc1cnc(-n2ncc(C(=O)NCCc3ccccn3)c2C)nc1-c1ccc(F)cc1	–	·	·	·	·	·
Cc1ccc(C(C(=O)NC2CCCCC2)N(Cc2ccco2)C(=O)Cc2c[nH]c3ccccc23)o1 (configuration not stated)	?	–	10µM	–	–	–
Cc1csc(SCC(=O)N2CCOc3ccc(C(O)C4CCCCC4)cc3C2)n1 (configuration not stated)	–	·	·	·	·	·
CC(=O)Nc1cccc(Oc2cc(C#N)c(C#N)cc2N2CCCCCC2)c1	?	?	23µM	–	?	?
Cc1ccccc1OCc1nnc(SCC(=O)Nc2ccc3c(c2)oc2ccccc23)n1C	–	–	–	–	–	–
CN(C)C(=O)c1cccc(-c2cnc3c(NC=O)cc(-c4ccc(N(C)C)cc4)cn23)c1	?	?	–	–	–	–
COc1ccc(NC(=O)c2oc3ccccc3c2NC(=O)C2CC2)cc1	–	–	10µM	–	–	–
C=CCc1ccc(OCC(O)CN2CCC(Cc3ccccc3)CC2)c(OC)c1 (configuration not stated)	?	?	21µM	–	–[9.24 µM]	–
CC1CN(S(=O)(=O)c2ccc(C(=O)Nc3nnc(-c4ccco4)o3)cc2)CC(C)O1 (configuration not stated)	–	–	?	–	–	?
COC(=O)[C@]12CCCCC=C1N(Cc1ccc(Cl)cc1Cl)C(=O)[C@H](CC(=O)NCC1CCCCC1)C2	?	?	–	–	?	?
CCOc1ccc(C(=O)N2CCN(c3cccc(Cl)c3)CC2)cc1	–	–	–	·	–	–
Cc1ccc(C)c(NC(=O)c2ccc3c(O)c(S(=O)(=O)c4ccc(Cl)cc4)c(=O)[nH]c3c2)c1	–	·	–	–	·	–
COc1ccc(N=C2S/C(=C\c3ccc(Cl)c([N+](=O)[O-])c3)C(=O)N2CCN(C)C)cc1	10µM	?	–	·	21µM	–
SMILES	S2 tox	HT1080-NT tox	KB-V1 cytotox	ATXN2 expr inh	HT1080 IDH1KD tx	KB-3-1 tox
CCOc1ccc(NC(=O)Cc2ccc(NC(=O)N3CCCCc4ccccc43)cc2)cc1	–	·	–	–	·	–
COc1ccccc1/C=C/C(=O)c1c2c(c(C)[nH]c1=O)CCCC2	?	4.47µM	?	–	?	–
O=C(Nc1nc2ccccc2[nH]1)c1ccc(Cl)c(S(=O)(=O)N2CCCC2)c1	–	–	14.6µM	?	–	?
c1ccc(Nc2nc(NCC3CCCO3)c3ccccc3n2)cc1 (configuration not stated)	?	23µM	21µM	–[11.3 µM]	18µM	16µM
COc1c(Cl)cccc1-c1cn2ccccc2n1	–	?	12µM	–	?	–
COc1ccc(Cl)cc1NC(=O)Cn1cc2c(n1)CCC(C)C2 (configuration not stated)	–	·	–	–	·	–
Cc1cc(=O)n(C)c(=O)n1CCCCCOc1cccc([N+](=O)[O-])c1	–	–	8.2µM	–	–	–
C(=C\c1ccnc2ccccc12)/c1ccc2ccccc2n1	·	·	?	·	·	–
Oc1[nH]c2ccc(Br)cc2c1N=NC(=S)Nc1ccc(F)cc1	?	?	?	–	?	?
N#Cc1ccc(Oc2ccc3c(c2)COB3O)cc1	·	·	·	–	·	·
O=C(NCCc1ccccc1)c1ccc(CSc2nc3ccncc3n2Cc2ccc(F)cc2)cc1	?	·	–	–	·	–
COc1ccc(N2CC(C(=O)N/N=C/c3ccc([N+](=O)[O-])cc3)CC2=O)cc1 (configuration not stated)	–	–	–	–	–	–
O=S(=O)(NCC1CCCO1)c1ccc(Cl)cc1 (configuration not stated)	?	–	–	·	–	–
O=C(NC(Nc1ncc(S(=O)(=O)c2ccc([N+](=O)[O-])cc2)s1)(C(F)(F)F)C(F)(F)F)c1ccc(Cl)cc1	?	3.3µM	?	14µM	?	21µM
CC1=C(C(=O)Nc2cccnc2)C(c2ccc(F)cc2)n2nc(SCc3ccccc3)nc2N1 (configuration not stated)	–	·	?	–	·	–
C/C(CC(=O)NCc1ccco1)=N\NC(=O)COc1ccc(Cl)cc1Cl	–	21µM	?	–[11.3 µM]	?	?
COc1cccc(CN2CCOc3ccc(C(O)c4cccnc4)cc3C2)c1 (configuration not stated)	–	·	·	·	·	·
Cc1nc2ccccc2n1CC(=O)NCc1ccccc1	–	–	6.5µM	–	–	?
COC1=C(c2ccccc2)C(=O)c2ccccc2C1=O	·	–	?	?	25.9µM	–
O=C(Nc1ccc(Br)cn1)c1cccc(-c2cc3ccccc3oc2=O)c1	–	?	–	–	23µM	?
COCCCNc1ncnc2sc(C(=O)N3CCCCC3)c(C)c12	–	·	·	·	·	·

Compound activity deposited in PubChem by National Center for Advancing Translational Sciences (NCATS).
